Data as given in the supplement of paper PMC10681739.

How the values were obtained:
RUNX1 = RUNX1 (UniProt Q01196); assay: TF binding intensity (PBM fluorescence), negative control probe (arbitrary fluorescence units); higher = stronger binding
Description: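 gcPBM negative-control 36-bp genomic probes lacking TF binding sites. Each was incubated with recombinant human ETS1 or RUNX1 alone and detected by antibody fluorescence. Values are medians over replicate spots (4 spots for the ETS1-RUNX1 arrays, 3 for the ETS1-ETS1 array). The probes sit in constant array flanks that are not printed.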

ETS1 = molecular target: T1, ETS1 (UniProt P14921); assay: ETS1 binding intensity (PBM fluorescence) in presence of RUNX1, normalised to ETS1-only experiment (arbitrary fluorescence units); higher = stronger binding; conditions: ETS1 concentration 1 nM; RUNX1 concentration 25 nM
T1 sequence: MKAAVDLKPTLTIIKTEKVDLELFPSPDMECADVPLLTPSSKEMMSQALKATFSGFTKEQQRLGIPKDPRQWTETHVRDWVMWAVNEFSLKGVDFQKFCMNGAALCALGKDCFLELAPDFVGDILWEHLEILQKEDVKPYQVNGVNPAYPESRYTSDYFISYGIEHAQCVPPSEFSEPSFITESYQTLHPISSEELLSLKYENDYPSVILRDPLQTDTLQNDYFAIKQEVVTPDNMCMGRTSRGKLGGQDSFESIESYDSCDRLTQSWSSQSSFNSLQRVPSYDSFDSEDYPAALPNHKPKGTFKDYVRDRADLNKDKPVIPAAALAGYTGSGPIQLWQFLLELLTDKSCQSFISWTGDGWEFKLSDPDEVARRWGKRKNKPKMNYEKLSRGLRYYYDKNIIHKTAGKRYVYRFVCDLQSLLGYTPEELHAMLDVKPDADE

Sequence of RUNX1 (Q01196 whole entry): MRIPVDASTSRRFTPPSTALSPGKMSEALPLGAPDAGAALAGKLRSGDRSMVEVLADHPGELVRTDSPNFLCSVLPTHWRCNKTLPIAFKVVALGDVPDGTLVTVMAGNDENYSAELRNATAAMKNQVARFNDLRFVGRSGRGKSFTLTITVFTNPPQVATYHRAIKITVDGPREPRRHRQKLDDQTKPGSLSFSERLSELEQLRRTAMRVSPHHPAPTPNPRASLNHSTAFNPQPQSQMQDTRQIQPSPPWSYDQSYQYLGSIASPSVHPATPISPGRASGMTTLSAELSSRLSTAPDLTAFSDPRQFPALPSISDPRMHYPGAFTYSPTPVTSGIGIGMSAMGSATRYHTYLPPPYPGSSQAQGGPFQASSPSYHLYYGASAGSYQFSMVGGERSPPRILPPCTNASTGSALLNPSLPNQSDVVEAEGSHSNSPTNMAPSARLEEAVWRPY

| Sequence | TF binding intensity (RUNX1) | ETS1 binding intensity (ETS1) |
| --- | --- | --- |
| CCTTTGAAAGAAAAAAGGAAGTGTTTGGACGACAGC (protein concentration 2 nM) | 1150 |  |
| CTCAGCGGCCGAACCCGGAAGTTCGGGGCCGAGTTC (protein concentration 2 nM) | 901 |  |
| GTTCCAGAAACGTCACATCCGGCGCCCGCTCCGCCC (protein concentration 2 nM) | 890 |  |
| TGATCAGCAAAAGGAAGTGGTTAACATGGCCCAGAA |  | 4770 |
| AGTCAAACAGGATGTGGCTGGGGAGGCGGTTGTCAC |  | 4660 |
